Results filed as inconclusive are left out. Values without a mark were called inactive. Active and inactive are the calls of the source. Calls come from the whole dose curve; as a rule, active = well fitted cell-killing curve with a large enough effect; inconclusive = small, poorly fitted or top-dose-only effect; inactive = flat fitted curve, though single readings scatter.
% is set by controls: 0 for no effect and ±100 for the full control effect; potency is the fitted concentration of half-maximal effect.

A short description of this test: SDT Cancer Cell Toxicity qHTS against the NCATS CANVASS Library (AID 1347365). Note: nearly all actives have a fitted effect of over 60% in size. Conditions: SDT dog glioma viability, ATP luminescence, 72 h; series mostly up to 46.1 µM; activity change, negative = cytotoxicity: at the top concentration. The source says: Natural products and their derivatives continue to be wellsprings of nascent therapeutic potential. However, many laboratories have limited resources for biological evaluation, leaving their previously isolated or synthesized compounds largely or completely untested. To address this issue, the Canvass library of natural products was assembled (https://tripod.nih.gov/canvass), in collaboration with academic and industry researchers, for quantitative high-throughput screening (qHTS) across a diverse set of cell-based and biochemical assays. The pure (>85% purity by liquid chromatography/mass spectrometry [LC/MS]) Canvass library of 346 natural products were submitted by 45 academic laboratories and companies around the world. We collected pure natural products to circumvent deconvolution and structure elucidation due to time and resource limitations. The library was formatted into 1536-well plates and evaluated in 50 qHTS (in an 11-pnt concentration series) bioassays with broad scope of disease-relevant mechanisms. The resulting data set from 50 different assays was then systematically analyzed to identify overall trends and specific natural products with interesting biological activities. Reported herein are the results of each individual qHTS and their corresponding assay protocol. This assay uses ATP (luminescence) content to measure the cytotoxiciy of compounds on SDT dog glioma cancer cell line. National Center for Advancing Translational Sciences (NCATS), Rockville, MD National Institute of Health (NIH), Bethesda, Maryland
Cancer Cell Toxicity qHTS protocol: for cell lines G06, J3T, and SDT. 1. In a 1536 well, tissue culture treated white solid bottom plates (Corning 7494), 5 uL of SDT cell solution (final concentration of 500 cells / well) was dispensed using the Multidrop Combi dispenser (Thermo Fisher Scientific) into columns 2, 3, 5-48. 2. Control and Compounds were pin transferred (~23 nL volume) to the assay plates via Wako Pin-tool (Wako Automation, Richmond VA) equipped with a 1536 pin head. The compounds were transferred to columns 5-48 resulting in a final concentration ranging from 0.17 nM to 103 uM. Dose response titration of Bortezomib was pin transferred into column 2 (1mM; 1:2 dilution; 16 points) resulting to a final concentration range of 0.1 nM - 4.6 uM. 3. The assay plates were further incubated in the at 37C, 5% CO2, 95% Rh for 72 hr. 4. After incubation, 3 uL of CellTiterGlo reagent (Promega) was added to the assay plates (column 1-48, rows 1-32) and centrifuged for 15 sec at 1000 rpm to remove bubbles. 5. Luminescence signal was acquired via the ViewLux plate reader (PerkinElmer) using a clear emission filter, 2 sec exposure, and 1x binning settings.
`CNCCc1ccccc1`: the Potency is 46.9 nM (active). In the case of `CNCCc1ccc(O)cc1`, the “activity change, negative = cytotoxicity” value was 1.78%.

For the compound `CCC[C@H]1CC[C@H]2[C@H](C)CCC[C@H]2N1`, the “activity change, negative = cytotoxicity” value was 11.9%. Same read-out and setting: under `CC1=CC(=O)C2=C(C)C[C@H](O)[C@@H]3[C@H](OC(=O)[C@@H]3C)[C@@H]12` stands 9.37%; under `CO[C@@H](/C=C/CC/C=C/C(=O)O)[C@@H](O)[C@H](C)/C=C(\C)[C@@H](O)[C@H](C)C(=O)CCCC1CC(=O)NC(=O)C1`, 0.0751%; under `CCN1C[C@]2(C)CC[C@@H](O)[C@]34C1[C@H](C[C@H]23)C12CCC(CC14)[C@](O)(CO)[C@H]2O` (some centres not stated), 1.39%. On the same count and under the same terms, under `COC(=O)C1=C2Nc3ccccc3[C@@]23CCN2CC(C(C)=O)C1C[C@H]23` (some centres not stated) stands 2.78%.

In the case of `CCCCC[C@@H]1OC(=O)[C@@H](C)N(C)C(=O)[C@H](CCCCC)OC(=O)C(C)N(C)C(=O)[C@H](CCCCC)OC(=O)[C@@H](C)N(C)C(=O)[C@H](CCCCC)OC(=O)C(C)N(C)C1=O` (some centres not stated), the Potency is 16600 nM (active). Still for that read-out and setting: for `CCC(=O)CCCCC[C@@H]1NC(=O)[C@H]2CCCCN2C(=O)[C@H]([C@@H](C)CC)NC(=O)[C@H](Cc2cn(OC)c3ccccc23)NC1=O` the value was 1050 nM (active). As to `CC1=CC2CC[C@@H]3[C@@H](C)C[C@H](C)[C@@H](C1)N23` (some centres not stated), the compound was classed as inactive.

In the case of `CO[C@@H](/C=C/CC/C=C/C(=O)O)[C@@H](O)[C@H](C)[C@@H](O)/C(C)=C/[C@H](C)C(=O)CCCC1CC(=O)NC(=O)C1`, the “activity change, negative = cytotoxicity” value was -4.6%. With `C[C@@H]1CC[C@@H](c2ccoc2)N2C[C@@]3(CC[C@@H]12)CS[C@@]1(CC[C@H]2[C@H](C)CC[C@@H](c4ccoc4)N2[C@@H]1O)C3`, the Potency was 6620 nM (active). Regarding `CC=C1CN(C=O)[C@H]2C[C@@H]1[C@@H](C(=O)OC)[C@@]13CCOC21Nc1ccccc13` (some centres not stated), the “activity change, negative = cytotoxicity” value was -10.1%. Turning to `NCCc1ccccc1`, the “activity change, negative = cytotoxicity” value is 12.5%. Still for that read-out and setting: under `CC[N@@+]1([O-])C[C@]2(C)CC[C@@H](O)[C@@]34C5C[C@H]6CC[C@@]5(C(C[C@H]23)C41)[C@H](O)[C@@]6(O)CO` (some centres not stated) stands -7.09%. Consider `C[C@]12CC(O)C3[C@@H](CCC4C[C@@H](O)CC[C@@]43CO)[C@@]1(O)CCC2C1=CC(=O)OC1` (some centres not stated), for which the Potency is 2640 nM (active). For `CC(=O)N[C@H]1CCN2CCC[C@H]12`, the “activity change, negative = cytotoxicity” value was 0.13% [at 103 µM]. On to `C=C1[C@@H](C)[C@H]2[C@H](Cc3ccccc3)NC(=O)[C@]23OC(=O)/C=C/[C@H](O)CCC[C@@H](C)C/C=C/[C@H]3[C@@H]1O`, for which the Potency is 2640 nM (active). `O=C(c1ccccc1O)c1[nH]c(Cl)c(Cl)c1-n1c(C(=O)c2ccccc2O)cc(Cl)c1Cl`: the Potency is 2350 nM (active). Same read-out and setting: under `COc1ccc2c(c1)[nH]c1c(C)nccc12` stands 24100 nM (active). `CCCC[C@@H]1CC[C@H]2CCCC(CCC)N12` (some centres not stated): the “activity change, negative = cytotoxicity” value was -1.72%. With `COc1ccc(C23Oc4cc(OC)cc(OC)c4[C@](O)([C@H](c4ccccc4)C2C(=O)NCCCCNC(=O)c2ccccc2)[C@@H]3O)cc1` (some centres not stated), the “activity change, negative = cytotoxicity” value is 6.67%.

Source of the values: PubChem BioAssay (NCATS).
